Assay results from PubChem BioAssay AID1159580 (chemical genetic matrix, 2015).
About 2,000 (36%) of roughly 5,500 compounds were called active. About 18% were inconclusive and are not listed. Rule as the data show it: active = normalized growth mostly below about 0.91 (no sharp cut-off); inconclusive = no clear call, values can overlap the other calls; inactive = mostly above about 0.92. The list shows a part of the results.

Assay: chemical genetic growth profiling, strain panel (AID 1159580);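 also: tested at 20 µM; growth read once vehicle control cultures reached saturation at 30 °C; 1 = growth at the plate median or of vehicle wells; lower values mean less growth of the strain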
Settings: S. cerevisiae deletion strains, growth OD

Measured: normalized growth

C/C(=N/NC(=S)NCC(C)(C)C)c1cc(F)cc(Cl)c1O
active: locus YHR030C, strain SLT2, hits give low values 0.681 | locus YLR113W, strain HOG1, hits give low values 0.735 | locus YPL256C, strain CLN2, hits give low values 0.782
inactive: locus YAR019C, strain CDC15, hits give low values 0.963 | locus YBL105C, strain PKC1, hits give low values 0.961 | locus YBR135W, strain CKS1, hits give low values 0.956 | locus YBR136W, strain MEC1, hits give low values 0.959 | locus YBR160W, strain CDC28, hits give low values 0.97 | locus YDL017W, strain CDC7, hits give low values 0.953 | locus YDL028C, strain MPS1, hits give low values 0.959 | locus YDL101C, strain DUN1, hits give low values 0.967 | locus YDL108W, strain KIN28, hits give low values 0.972 | locus YDL132W, strain cdc53, hits give low values 0.98 | locus YDL214C, strain PRR2, hits give low values 0.942 | locus YDR052C, strain DBF4, hits give low values 0.971 | locus YDR054C, strain cdc34, hits give low values 0.976 | locus YDR226W, strain ADK1, hits give low values 0.965 | locus YDR477W, strain SNF1, hits give low values 0.928 | locus YER123W, strain YCK3, hits give low values 0.928 | locus YER133W, strain GLC7, hits give low values 0.955 | locus YFL009W, strain cdc4, hits give low values 0.966 | locus YFL029C, strain CAK1, hits give low values 0.953 | locus YFR003C, strain YPI1, hits give low values 0.963 | locus YFR019W, strain FAB1, hits give low values 0.992 | locus YFR028C, strain CDC14, hits give low values 0.961 | locus YGR040W, strain KSS1, hits give low values 0.922 | locus YGR052W, strain FMP48, hits give low values 0.938 | locus YGR092W, strain DBF2, hits give low values 0.716 | locus YHR079C, strain IRE1, hits give low values 0.784 | locus YHR082C, strain KSP1, hits give low values 0.964 | locus YHR205W, strain SCH9, hits give low values 0.941 | locus YIL147C, strain SLN1, hits give low values 0.963 | locus YJL095W, strain BCK1, hits give low values 0.852 | locus YJL128C, strain PBS2, hits give low values 0.952 | locus YJL157C, strain FAR1, hits give low values 0.936 | locus YJR016C, strain ILV3, hits give low values 0.961 | locus YJR066W, strain TOR1 (second series), hits give low values 0.868 | locus YJR066W, strain TOR1, hits give low values 0.894 | locus YKL048C, strain ELM1, hits give low values 0.946 | locus YKL067W, strain YNK1, hits give low values 0.962 | locus YKL101W, strain HSL1, hits give low values 0.923 | locus YKL193C, strain SDS22, hits give low values 0.966 | locus YKL203C, strain TOR2, hits give low values 0.94 | locus YLR133W, strain CKI1, hits give low values 0.884 | locus YLR403W, strain SFP1, hits give low values 0.837 | locus YML070W, strain DAK1, hits give low values 0.941 | locus YMR001C, strain CDC5, hits give low values 0.961 | locus YMR205C, strain PFK2 (second series), hits give low values 0.939 | locus YMR277W, strain FCP1, hits give low values 0.96 | locus YNL006W, strain LST8, hits give low values 0.972 | locus YNL020C, strain ARK1, hits give low values 0.837 | locus YNL161W, strain CBK1, hits give low values 0.956 | locus YNL183C, strain NPR1, hits give low values 0.947 | locus YNL207W, strain RIO2, hits give low values 0.962 | locus YNL222W, strain SSU72, hits give low values 0.959 | locus YNL307C, strain MCK1 (second series), hits give low values 0.883 | locus YOL078W, strain AVO1, hits give low values 0.974 | locus YOL136C, strain PFK27, hits give low values 0.948 | locus YOR061W, strain CKA2, hits give low values 0.869 | locus YOR119C, strain RIO1, hits give low values 0.984 | locus YOR231W, strain MKK1, hits give low values 0.837 | locus YOR329C, strain SCD5, hits give low values 0.964 | locus YPL031C, strain PHO85, hits give low values 0.915 | locus YPL153C, strain RAD53, hits give low values 0.913 | locus YPL204W, strain HRR25, hits give low values 0.92 | locus YPL209C, strain IPL1, hits give low values 0.959 | locus YPR025C, strain CCL1, hits give low values 0.965 | locus YPR106W, strain ISR1, hits give low values 0.989 | locus YPR111W, strain DBF20, hits give low values 0.968 | strain NNK1, hits give low values 0.973 | strain TSCII, hits give low values 0.956
